This is a sample that favours compounds with a hit; in the whole collection about 0.83% have one here.
LRH-1 inv ag = inverse agonists of human LRH-1 (NR5A2). O00482. HEK293T StAR-luciferase reporter, LRH-1 transfected, 24 h. inhibition, % at 3.6 µM. 360,000 tested, 0.13% active. AID 602396;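 active means inhibition above the mean inhibition of all tested compounds plus 3 SD, cut at about 73% in these data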;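 further: 0% = DMSO wells and 100% = reporter-only cells lacking LRH-1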
NCOA3 inh = inhibitors of human steroid receptor coactivator 3 (SRC3); HEK293 GAL4-SRC3 luciferase reporter, luminescence; Q9Y6Q9; 360,000 tested, 0.17% active; inhibition, % at 3.6 µM; AID 588352;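 active means inhibition above a per-campaign cutoff, the mean of all compounds plus 3 SD, cut at about 60% in these data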;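 further: 0% = DMSO-treated cells and 100% = gossypol-treated cells at 36 µM; higher means less SRC3-driven luciferase light from the GAL4 reporter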
NCOA2 inhibitor = inhibits human steroid receptor coactivator 2. 370,000 tested, 0.17% active. inhibition, % at 9 µM. Q15596. HEK293 GAL4-SRC2 luciferase reporter, luminescence;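 active means inhibition above the mean inhibition of all tested compounds plus 3 SD, set per campaign, cut at about 52% in these data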;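 further: 0% = DMSO treated cells and 100% = cells given Gossypol at 36 µM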
Target sequence (Q15596 whole entry, looked up, the tested form may be a part): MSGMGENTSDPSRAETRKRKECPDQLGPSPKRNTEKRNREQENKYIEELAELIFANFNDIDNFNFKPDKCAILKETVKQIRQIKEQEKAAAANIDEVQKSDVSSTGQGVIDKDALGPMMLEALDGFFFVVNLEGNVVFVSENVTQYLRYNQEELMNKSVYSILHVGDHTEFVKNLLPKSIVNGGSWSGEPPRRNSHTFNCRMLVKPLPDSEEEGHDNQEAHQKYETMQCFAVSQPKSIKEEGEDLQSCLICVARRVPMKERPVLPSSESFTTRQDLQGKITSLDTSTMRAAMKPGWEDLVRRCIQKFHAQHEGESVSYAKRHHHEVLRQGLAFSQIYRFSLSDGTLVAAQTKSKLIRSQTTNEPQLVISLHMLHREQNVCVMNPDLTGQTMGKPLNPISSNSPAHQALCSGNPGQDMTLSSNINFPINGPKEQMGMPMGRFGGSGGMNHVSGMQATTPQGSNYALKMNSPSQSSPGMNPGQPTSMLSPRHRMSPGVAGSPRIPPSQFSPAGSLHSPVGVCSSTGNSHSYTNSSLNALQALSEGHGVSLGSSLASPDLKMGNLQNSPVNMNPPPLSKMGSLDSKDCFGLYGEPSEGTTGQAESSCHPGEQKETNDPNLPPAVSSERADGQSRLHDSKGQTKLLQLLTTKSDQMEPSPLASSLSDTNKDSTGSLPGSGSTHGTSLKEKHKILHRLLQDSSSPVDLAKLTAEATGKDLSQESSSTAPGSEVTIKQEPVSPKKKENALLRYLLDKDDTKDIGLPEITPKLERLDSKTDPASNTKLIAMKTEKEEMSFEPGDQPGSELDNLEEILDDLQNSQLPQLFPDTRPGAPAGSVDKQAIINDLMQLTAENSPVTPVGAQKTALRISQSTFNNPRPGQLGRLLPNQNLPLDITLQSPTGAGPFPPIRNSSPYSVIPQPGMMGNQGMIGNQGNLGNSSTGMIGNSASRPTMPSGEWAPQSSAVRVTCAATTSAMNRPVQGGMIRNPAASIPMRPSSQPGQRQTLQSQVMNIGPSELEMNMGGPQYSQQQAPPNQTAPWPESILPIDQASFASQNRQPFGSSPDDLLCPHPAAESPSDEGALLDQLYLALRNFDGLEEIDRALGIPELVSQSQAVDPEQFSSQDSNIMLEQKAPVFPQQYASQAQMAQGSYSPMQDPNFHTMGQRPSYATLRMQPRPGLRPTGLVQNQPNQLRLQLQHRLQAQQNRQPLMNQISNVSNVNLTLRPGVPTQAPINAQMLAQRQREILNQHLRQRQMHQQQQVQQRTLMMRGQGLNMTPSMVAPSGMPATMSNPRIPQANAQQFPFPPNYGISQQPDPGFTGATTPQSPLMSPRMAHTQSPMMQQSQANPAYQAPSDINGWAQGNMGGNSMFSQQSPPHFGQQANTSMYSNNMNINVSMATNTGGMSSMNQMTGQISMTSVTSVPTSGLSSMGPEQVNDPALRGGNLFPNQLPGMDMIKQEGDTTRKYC
Gli-Sufu antag = Gli-Sufu pathway antagonism | Sufu-KO-LIGHT fibroblasts, Gli luciferase reporter luminescence | AID 588413 | inhibition, % at 5 µM | 340,000 tested, 0.74% active;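 active means inhibition above about 55%, limit read from the data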;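 further: 0% = DMSO-treated cells and 100% = wells with medium but no cells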
SRC1 inh = inhibits human SRC1 coactivator. Q15788. HEK293 GAL4-SRC1 luciferase reporter, luminescence. inhibition, % at 3.6 µM. 360,000 tested, 0.12% active;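 active means inhibition above the campaign mean plus 3 SD, with each screening campaign given its own cutoff, cut at about 60% in these data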;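 further: 0% = DMSO treated cells and 100% = gossypol at 36 µM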
Gli antag conf = Gli-SUFU antagonism confirmation, single concentration; shares compounds with Gli-Sufu antag; Sufu-KO-LIGHT cells, Gli luciferase reporter, luminescence; inhibition, % at 5 µM; 2,500 tested, 40% active;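 active means mean inhibition at 5 µM reaching about 45%, limit read from the data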;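 further: plate controls were DMSO-treated cells for no effect and wells lacking cells for full effect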
SufuKO cytotox = counter-screen for Gli-SUFU antagonists: cytotoxicity. AID 651994. Sufu-KO-LIGHT cells cytotoxicity, ATP luminescence. cytotoxicity, % at 5 µM. 2,500 tested, 32% active. shares compounds with Gli-Sufu antag;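 active means mean cytotoxicity at 5 µM above about 25%, limit read from the data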;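 further: cells exposed to compound overnight for roughly 16 to 18 hours; plate controls were DMSO wells with cells for no effect and medium without cells for full effect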
Wnt3a cs = inhibits Wnt3a reporter, counter-screen for Gli-SUFU antagonists | 2,500 tested, 20% active | shares compounds with Gli-Sufu antag | inhibition, % at 6.25 µM | Wnt-LIGHT cells, Wnt3a-driven luciferase reporter, luminescence;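 active means mean inhibition above about 25%, limit read from the data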
An asterisk follows results filed as active; x = no result shown.

SMILES	LRH-1 inv ag	NCOA3 inh	NCOA2 inhibitor	Gli-Sufu antag	SRC1 inh	Gli antag conf	SufuKO cytotox	Wnt3a cs
COc1ccc(C(C(=O)N(C)C2CCCC2)N(Cc2ccc(F)cc2)C(=O)c2sccc2Cl)cc1OC (stereo not drawn)	x	x	-9.2	x	x	x	x	x
Cc1ccc(OCC(C)CN2CCC(C(O)(c3ccccc3)c3ccccc3)CC2)cc1 (stereo not drawn)	x	x	2.4	x	x	x	x	x
Cc1cc(C)c(CN2CCC(n3nccc3NC(=O)C3CCOC3)CC2)cc1C (stereo not drawn)	13.0	3.0	14.5	15.1	-21.0	x	x	x
Cc1ccccc1NC(=O)NCCc1c[nH]c2ccccc12	6.8	13.5	2.6	-13.2	-12.2	x	x	x
Cc1ccccc1CCNC(=O)Cn1nc(C)c2c(C)n(-c3ccccc3)nc2c1=O	15.9	-0.5	-8.7	3.6	-4.8	x	x	x
COc1ccc(C=CC(=O)c2ccc(OCc3ccccc3)c(OC)c2)cc1OC	-16.6	-2.9	26.8	x	-18.9	x	x	x
COc1ccc(OC)c(NC(=O)C2CCN(S(=O)(=O)c3c(C)noc3C)CC2)c1	10.9	3.1	-9.4	94.1*	-6.4	24.9	-1.5	6.6
Cc1ccc(-n2nnc3c(SCC(=O)NCc4ccco4)ncnc32)cc1	20.0	-11.1	2.3	9.0	-4.8	x	x	x
CSc1cccc(N2CC(C(=O)NCCC3=CCCCC3)CC2=O)c1 (stereo not drawn)	-43.4	-2.3	1.1	-5.6	-7.0	x	x	x
COc1ccc(CN2CCCCC2C(=O)Nc2ccc(OC)c(OCC(C)C)c2)cc1OC (stereo not drawn)	24.5	-6.4	-40.9	63.4*	-7.4	20.6	28.8*	-51.2
CC(C)(C)[C@H]1COC(=O)[C@H](NC(=O)OCC2c3ccccc3-c3ccccc32)C/C=C\C[C@@H](CC(=O)N[C@@H](CO)Cc2ccccc2)C(=O)N1	7.6	6.9	5.3	57.1*	4.6	50.6*	20.0	-31.6
Cc1ccc(OCC(=O)c2cc(C)n(-c3ccccc3)c2C)c([N+](=O)[O-])n1	33.4	53.1	78.4*	70.5*	28.7	74.5*	15.9	86.7*
O=C(CSc1nc2ncccc2[nH]1)N1CCOCC1	x	x	-1.9	x	x	x	x	x
Cc1cc(C)c(C#N)c(SCc2nnc(-c3ccccc3)o2)n1	86.9*	79.1*	66.9*	70.0*	79.9*	82.7*	34.7*	96.2*
CCOc1cccc(/C=N/NC(=O)c2cccnc2)c1O	-3.3	21.3	-27.4	58.6*	32.5	30.1	15.1	33.0*
COC(=O)[C@H](CC(C)C)N(CCCc1cn(Cc2ccc(C)cc2)nn1)S(=O)(=O)c1ccc(F)cc1Br	x	x	6.0	x	x	x	x	x
O=S(=O)(Nc1ccc(F)cc1Cl)c1ccc(-c2cnc(C3CC3)o2)cc1	18.0	19.4	26.1	54.2	14.0	24.7	49.9*	-33.7
Cc1cc(C(=O)CSc2nnc(-c3ccccc3)n2Cc2ccc3c(c2)OCO3)c(C)n1C	-36.1	17.9	-39.9	2.3	-1.9	x	x	x
Cc1ccc(C#N)c(SCc2nnc(-c3ccc(Cl)cc3)o2)n1	72.0	75.0*	54.5*	75.0*	68.5*	87.5*	60.2*	99.5*
O=c1nc2ccccc2c(NS(=O)(=O)c2ccccc2)n1-c1ccccc1	5.6	20.1	-10.9	82.9*	5.0	27.4	14.8	-15.0
Cc1ccc(S(=O)(=O)N2C[C@@H]3[C@H]4CC[C@H](C4)[C@@H]3[C@@H](C)[C@@H]2c2cn(Cc3ccccc3)c3ncccc23)cc1	11.3	-8.7	-25.9	-8.9	5.9	x	x	x
O=C1OCC2=C1C(c1ccc3c(c1)OCO3)c1cc3c(cc1O2)OCO3 (stereo not drawn)	15.4	3.1	-10.4	-15.6	-7.0	x	x	x
CCN(CC)c1ccc(CNc2nc3ccccc3n2CCN2CCCCC2)cc1	-7.3	15.1	24.2	67.2*	-52.7	41.5	23.2	16.1
FC(F)Sc1ccc(NC(=S)N2CCN(c3ccccn3)CC2)cc1	2.5	12.7	-0.9	6.3	-3.0	x	x	x
C[N+]1=C(/C=C/Nc2ccccc2Cl)C(C)(C)c2ccccc21	-8.1	2.3	18.6	56.2*	-12.4	52.2*	38.5*	-8.4
SMILES	LRH-1 inv ag	NCOA3 inh	NCOA2 inhibitor	Gli-Sufu antag	SRC1 inh	Gli antag conf	SufuKO cytotox	Wnt3a cs
O=C(Nc1cc(S(=O)(=O)Nc2ccc(Cl)cc2)ccc1O)c1ccc(S(=O)(=O)N2CCCCCC2)cc1	-12.9	17.8	-12.1	3.3	-1.4	x	x	x
CC[C@H](C)[C@@H](C(=O)NCCCCCCCCCCC(=O)N1CCN(C(=O)OC(C)(C)C)CC1)n1cc(CCCCCNC(=O)OC(C)(C)C)nn1	9.1	20.6	23.6	56.9*	9.2	68.2*	14.9	37.1*
COc1ccc(C(=O)C(CN2CCCC2)c2ccccc2)cc1 (stereo not drawn)	-1.4	21.9	44.3	17.6	18.2	x	x	x
O=C(O)CCc1ccc(S(=O)(=O)NCCc2ccccc2)cc1	-6.8	-18.1	-0.4	-0.2	-10.3	x	x	x
CC(NC(=O)CCNC(=O)c1ccccc1Cl)C1CC2CCC1C2 (stereo not drawn)	19.5	13.8	-6.4	54.6	20.6	17.5	17.6	-34.5
COc1ccc(-n2nc(C(=O)NCC(=O)NC(C)C)c3ccccc3c2=O)cc1OC	5.7	-5.0	-24.9	-0.6	1.1	x	x	x
COC(=O)CNC(=O)C(C)NC(=O)OCc1ccccc1 (stereo not drawn)	-5.6	-17.6	-10.1	98.7*	4.5	33.7	3.7	-2.1
O=C(O)Cn1nnnc1SCC(=O)Nc1ccccc1F	-13.0	13.1	-15.8	56.6*	-17.3	32.5	-0.4	9.5
COc1cc(C2C(C#N)=C(N)Oc3cc(O)ccc32)cc(OC)c1OC (stereo not drawn)	20.1	10.5	-21.4	25.7	-14.7	x	x	x
CC(C)NCC(O)COC1CCC(C(C)(C)C)CC1 (stereo not drawn)	12.1	27.3	-9.8	69.8*	18.6	15.3	5.7	-26.5
COc1cc(C2C3=C(COC3=O)Oc3cc4c(cc32)OCO4)cc(OC)c1OC (stereo not drawn)	14.8	20.3	-17.2	56.3*	0.7	56.9*	57.3*	12.7
COc1ccc(OC[C@@H](O)CN2CCC(C(O)(c3ccccc3)c3ccccc3)CC2)cc1	x	x	15.8	x	x	x	x	x
COc1ccc(-c2noc(CCCC(=O)N3CCN(c4cc(C)ccc4C)CC3)n2)cc1	-60.5	-54.0	-22.8	7.4	-82.8	x	x	x
COc1ccc(/C=N/OCC(=O)NC(c2ccccc2)c2ccccc2)cc1OC	57.0	15.2	12.4	53.6	14.9	53.4*	31.0*	35.0*
CCCCCCCCn1c(=O)c(C(=O)OC)c(N)c2ccccc21	-6.2	-1.8	4.2	67.5*	-5.7	29.7	12.5	27.8*
COc1ccc(Nc2nc(-c3c(C)nc4ncccn34)cs2)cc1	1.5	-5.7	17.5	71.1*	-20.5	75.0*	65.7*	-70.1

Compound activity deposited in PubChem by several laboratories.
